# Unmarked numbers belong to inactive results. Calls of active or inactive are those of the source.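 How the source made its calls: active means viability at or below 21.59%, 3 SD under the median of tested compounds; inactive means the rest.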
# Assay: growth suppression of PTEN-null HCT116 cells, cell-based, validation, diverse DP compound set (AID 999);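 further: 100% = median luminescence of untreated cell control wells and 0% = no signal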
# Conditions: CellTiter-Glo, 60 h, at 10 µM, active compounds read low
row,Structure (SMILES),viability
1,OCC1CCCN2CCCCC12 (centres undefined),106%
2,C[C@@H]1O[C@@H](OC2CC(O)C3(CO)C4C(CCC3(O)C2)C2(O)CCC(C3=CC(=O)OC3)C2(C)C[C@H]4O)[C@H](O)[C@H](O)[C@H]1O (some centres undefined),106%
3,C[C@]12CC[C@@H](O)C[C@@H]1CC[C@@H]1[C@@H]2CC[C@]2(C)C(=O)CC[C@@H]12,98.8%
4,CC1=C2[C@H]3OC(=O)[C@@H](C)[C@@H]3CC[C@@]2(C)C=CC1=O,95.7%
5,CC/C(=C(\c1ccccc1)c1ccc(OCCN(C)C)cc1)c1ccccc1,35.9%
6,CC[C@@]1(O)C(=O)OCc2c1cc1n(c2=O)-c2cc3ccccc3nc2C1,24.7%
7,N#CC(C#N)=Cc1ccc([N+](=O)[O-])c(O)c1,108%
8,N#Cc1nn(-c2c(Cl)cc(C(F)(F)F)cc2Cl)c(N)c1S(=O)C(F)(F)F (centres undefined),85.6%
9,O=C1CCC[C@H]2[C@@H]3CCCN4CCC[C@H](CN12)[C@H]34,105%
10,COC(=O)C(O)C(O)(CCC(C)C)C(=O)OC1C(OC)=CC23CCCN2CCc2cc4c(cc2C13)OCO4 (centres undefined),26.2%
11,NCCc1c[nH]c2ccc(O)cc12,98.1%
12,Nc1ccncc1,100%
13,O=C1C=C2C=C[C@@H]3C[C@@]2(O1)[C@H]1CCCCN31,79.4%
14,CCCCCCCCCCCCCC(=O)O[C@@H]1[C@@H](C)[C@@]2(O)[C@@H](C=C(CO)C[C@]3(O)C(=O)C(C)=C[C@@H]23)[C@@H]2C(C)(C)[C@]12OC(C)=O,53.1%
15,CNc1ccc2oc(C[C@@H]3OC4(CC[C@@H]3C)O[C@H](C(C)C(=O)c3ccc[nH]3)[C@H](C)C[C@H]4C)nc2c1C(=O)O (some centres undefined),3.3% (active)
16,C[C@H]1CCC/C=C/C2C[C@H](O)C[C@H]2[C@H](O)/C=C/C(=O)O1 (some centres undefined),58.2%
17,C=CCN1CC[C@]23c4c5ccc(O)c4O[C@H]2C(=O)CC[C@@]3(O)[C@H]1C5,89.3%

row,Structure (SMILES),viability
1,CN1C[C@H](CNC(=O)OCc2ccccc2)C[C@@H]2c3cccc4c3c(cn4C)C[C@H]21,75.3%
2,C=C(C)[C@H]1CN[C@H](C(=O)O)[C@H]1CC(=O)O,99.8%
3,CN(C)[C@@H]1C(=O)C(C(N)=O)=C(O)[C@@]2(O)C(=O)C3=C(O)c4c(O)cccc4[C@@](C)(O)C3CC12 (some centres undefined),97.1%
4,CC(C)c1cc2c(c(O)c1O)[C@@]1(C(=O)O)CCCC(C)(C)[C@@H]1CC2,97.5%
5,CCCN1CCC[C@@H]2Cc3cn[nH]c3C[C@H]21,105%
6,CCCC[C@H]1C(=O)O[C@H](C)[C@H](NC(=O)c2cccc(NC=O)c2OC)C(=O)O[C@@H](C)[C@@H]1OC(=O)CC(C)C,93.3%
7,NCC(CC(=O)O)c1ccc(Cl)cc1 (centres undefined),94.7%
8,COC1=C[C@@H]2[C@@H]3Cc4ccc(OC)c(O)c4[C@]2(CCN3C)CC1=O,96%
9,CC(C)(C)[C@]1(O)C[C@@H]2OC(=O)CC23C(=O)O[C@@H]2OC(=O)[C@H](O)C231 (some centres undefined),93.3%
10,O[C@H]1[C@H](O)[C@@H](O)CN2CC[C@H](O)[C@H]12,97.8%
11,CSC(=S)NCc1c[nH]c2ccccc12,91.6%
12,N#CC(C#N)=Cc1cc(O)c(O)c([N+](=O)[O-])c1,106%
13,C[C@@H]1CC[C@H]2[C@@H](C)C(=O)O[C@@H]3OC4(C)CC[C@@H]1[C@]32OO4,71.5%
14,COC[C@H]1OC(=O)c2coc3c2[C@@]1(C)C1=C(C3=O)C2CCC(=O)[C@@]2(C)C[C@H]1OC(C)=O (some centres undefined),78.4%
15,CC(=O)O[C@H]1[C@H]2[C@@H](OC(=O)Cc3ccccc3)[C@@H](C)C[C@]2(OC(C)=O)C(=O)/C(C)=C/[C@@H]2[C@H](CC[C@@]13CO3)C2(C)C,68.9%
16,O=C1C=CC(=O)C(Cl)=C1,95.1%
17,CCN1C[C@@]2(COC)C3[C@@H](OC)[C@H]4C1[C@@]3(C1C[C@]3(O)C(OC)[C@H](O)[C@@]4(OC(C)=O)C1[C@H]3OC(=O)c1ccccc1)[C@H](OC)C[C@H]2O (some centres undefined),89.3%
